# Reference: PubChem BioAssay (NCI)
# Compounds without any hit were thinned out: in the full panel of roughly 83,000, 20% have a hit.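 Treatment: one concentration, 48 hours, 96-well format. Scoring: percent growth, with anything below 10 considered active.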 Unmarked numbers belong to inactive results. The source made the active and inactive calls.
# How the values were obtained:
# Assay in all cases: NCI-60 one-dose screen, 48 h (100 = growth as untreated, 0 = no growth, -100 = all killed)
# Conditions in all cases: 10 µM unless noted
# [1] = test system: DU-145 prostate
# [2] = test system: MALME-3M melanoma
# [3] = test system: MDA-MB-231 breast
# [4] = test system: SF-268 CNS
# [5] = test system: SF-295 CNS
# [6] = test system: SF-539 CNS
# [7] = test system: M14 melanoma
# [8] = test system: HCT-15 colon
# [9] = test system: HT29 colon
# [10] = test system: SNB-75 CNS
# [11] = test system: SNB-19 CNS
# [12] = test system: U251 CNS
# [13] = test system: PC-3 prostate
# [14] = test system: SK-MEL-5 melanoma
# [15] = test system: UACC-62 melanoma
# [16] = test system: LOX IMVI melanoma
# [17] = test system: SK-MEL-28 melanoma
# [18] = test system: K-562 leukemia
# [19] = test system: RXF 393 renal
Compound,growth [1],growth [2],growth [3],growth [4],growth [5],growth [6],growth [7],growth [8],growth [9],growth [10],growth [11],growth [12],growth [13],growth [14],growth [15],growth [16],growth [17],growth [18] [%],growth [19] [%]
CCc1ccc(/C=C/c2ccc(O)c3ncccc23)[n+](C)c1,42.8%,63.5%,90.9%,47.7%,58.5%,62.7%,47.6%,85%,50.9%,48.1%,41.1%,25.9%,61.3%,26.3%,35.7%,55.6%,60.7%,–,–
O=C(NO)c1ccc(Cn2c(=O)n(CCc3ccccc3)c(=O)c3ccccc32)cc1,30.5%,–,39%,46.4%,22.1%,12.1%,22.2%,28.6%,42.3%,54.3%,45.2%,23.8%,20.3%,34.8%,3.79% (active),12.9%,13.4%,35.4,15.8
Nc1nc(=S)c2ncn(C3OC(COC(=O)c4ccc(Cl)cc4)C(OC(=O)c4ccc(Cl)cc4)C3OC(=O)c3ccc(Cl)cc3)c2[nH]1 (stereo not given),105%,102%,88%,90.4%,114%,89.9%,99.4%,95.5%,87.9%,76.7%,86.9%,38%,84.9%,65.7%,94.1%,90.5%,82.4%,–,–
CCN(CC)CCNc1ccc(N=Nc2cnc3ccccc3c2)c2ccccc12,-85.1% (active),-56.5% (active),-87.6% (active),-77.7% (active),-53.9% (active),-97.4% (active),-67.3% (active),-66.5% (active),-90.3% (active),-56.8% (active),-71.7% (active),-76.9% (active),-83.8% (active),-97.8% (active),-92.5% (active),-81% (active),-92.8% (active),–,–
CCCC(=O)OCC1OC(n2cnc3c(=S)nc(N)[nH]c32)C(OC(=O)CCC)C1OC(=O)CCC (stereo not given),27.3%,29.9%,38.9%,38.8%,19.8%,26.7%,13.9%,50.2%,30.2%,34.8%,89.3%,68.2%,76.1%,42.8%,8.36% (active),12%,75.8%,–,–
N#Cc1c(-c2ccc(C(F)(F)F)cc2)c(F)c(NCCC2CCC(O)C2)n2c1nc1ccccc12 (stereo not given),47.2%,–,22.1%,70.7%,55.4%,71.1%,18.4%,49.6%,17.8%,68%,78.3%,61.4%,37.8%,61.8%,72.7%,6.38% (active),61.8%,25.9,41.4
O=C(Nc1ccc(C(=O)Nc2ccc(C3=NCCCN3)cc2)cc1)Nc1ccc(C2=NCCCN2)cc1,96.1%,69.5%,92.4%,110%,85.3%,87.2%,87%,100%,92.8%,91%,95.6%,84.6%,90%,54.7%,82.7%,85.8%,105%,–,–
Oc1ccc(/C=N/Nc2nnc(N/N=C/c3ccc(O)cc3O)c3ccccc23)c(O)c1,-24.3% (active),-5.87% (active),-13.6% (active),-5.14% (active),-38.1% (active),-42.1% (active),-52.7% (active),7.14% (active),-35.3% (active),-46.9% (active),-1.04% (active),-25% (active),-50.8% (active),-17.7% (active),-94.8% (active),-51.4% (active),-43.3% (active),–,–
Nc1cc2c(cc1Br)-c1c(C(=O)O)cccc1C2O (stereo not given),110%,98.2%,98.3%,115%,118%,98.6%,98.9%,108%,106%,90.2%,99.5%,97.4%,82.2%,99.9%,90.9%,95.8%,102%,–,–
